Records with an inconclusive call do not appear. A number with no mark means an inactive call. Active and inactive are the calls of the source. Calls come from the whole dose curve; as a rule, active = well fitted inhibition curve with a large enough effect; inconclusive = small, poorly fitted or top-dose-only effect, or effect the other way; inactive = flat fitted curve, though single readings scatter.
% is set by controls: 0 for no effect and ±100 for the full control effect; potency is the fitted concentration of half-maximal effect.

The target of the assay is Ubiquitin carboxyl-terminal hydrolase 2 (Homo sapiens) (UniProt O75604). Kind of assay: Ub-rhodamine 110 based assay for inhibitors Ubiquitin-specific Protease USP2a. Note: nearly all actives have a fitted effect of over 50% in size. The following applies: USP2a Ub-rhodamine110 cleavage, fluorescence; series mostly up to 38.3 µM; activity change, negative = inhibition: at the top concentration. An outline of the steps: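 5 nM USP2a preincubated with compounds for 30 min at RT in 20 mM Tris-HCl pH 8.0, 2 mM CaCl2, 2 mM beta-mercaptoethanol, 0.05% CHAPS. Cleavage of 150 nM Ub-rhodamine 110 read kinetically (Ex 485/Em 531) for 7 min.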
Sequence of Ubiquitin carboxyl-terminal hydrolase 2 (Homo sapiens) (O75604 whole entry, looked up): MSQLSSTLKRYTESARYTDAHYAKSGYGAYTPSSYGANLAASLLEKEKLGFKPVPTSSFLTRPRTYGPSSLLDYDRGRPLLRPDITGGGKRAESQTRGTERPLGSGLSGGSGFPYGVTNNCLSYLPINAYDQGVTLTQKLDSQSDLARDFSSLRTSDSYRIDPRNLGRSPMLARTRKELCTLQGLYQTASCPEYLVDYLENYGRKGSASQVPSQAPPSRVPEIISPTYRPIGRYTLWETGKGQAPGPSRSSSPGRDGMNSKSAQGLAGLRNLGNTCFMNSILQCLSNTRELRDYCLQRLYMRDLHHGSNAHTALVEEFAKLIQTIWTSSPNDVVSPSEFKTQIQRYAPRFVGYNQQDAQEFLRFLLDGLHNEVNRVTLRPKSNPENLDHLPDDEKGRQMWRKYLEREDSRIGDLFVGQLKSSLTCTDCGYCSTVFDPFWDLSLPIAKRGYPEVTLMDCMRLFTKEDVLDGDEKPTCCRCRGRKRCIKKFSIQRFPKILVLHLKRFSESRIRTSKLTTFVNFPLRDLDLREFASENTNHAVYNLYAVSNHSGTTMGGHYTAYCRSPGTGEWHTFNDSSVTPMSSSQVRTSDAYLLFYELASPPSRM
Regarding `CCOC(=O)N1CCC(NC(=O)c2ccc(OC)c(CN3CC(=O)N4CCCC4C3=O)c2)CC1` (stereo unspecified), the “activity change, negative = inhibition” value is -0.633%.

In the case of `COc1cc(C)ccc1OCCOc1cc(C)ccc1Cl`, the “activity change, negative = inhibition” value is -9%.

For `Cc1ccc(S(=O)(=O)N2[C@@H](c3ccc(Cl)cc3)C(C(=O)O)=CC[C@H]2c2ccc(C(C)C)cc2)cc1`, the Potency is 10 µM (active).

In the case of `Cc1ccc(C(=O)N(C)CC(=O)Nc2cccc(C)c2C)o1`, the “activity change, negative = inhibition” value is -0.589%.

`Cc1ccc(C)c(S(=O)(=O)N2CCN(C(=O)/C=C/c3ccco3)CC2)c1`: the Potency is 10 µM (active).

`Cc1cc(SCC(=O)Nc2ccccc2)nc(C)n1`: the “activity change, negative = inhibition” value was 4.59%.

Regarding `CCOc1ccc(C(=O)c2ccc(OCC)c(N)c2)cc1N`, the “activity change, negative = inhibition” value is -6.4%.

On to `CCOc1ccc(S(=O)(=O)N(CC(=O)O)c2ccccc2)cc1`, for which the “activity change, negative = inhibition” value was 3.71%.

On to `CC(C)C(=O)N=c1sc2cc(F)cc(F)c2n1C`, for which the “activity change, negative = inhibition” value is -9.69%.

For `COc1ccc(NC(=O)CSc2nnc(-c3ccccc3Cl)n2Cc2ccco2)c(OC)c1`, the “activity change, negative = inhibition” value is -3.93%.

For `COc1cc(-c2nc(-c3ccc4c(c3)-c3ccccc3S4(=O)=O)c(-c3ccccc3)[nH]2)cc(OC)c1O`, the “activity change, negative = inhibition” value is -23%.

Regarding `Cc1csc(NC(=O)CCn2c(=O)sc3ccccc32)n1`, the “activity change, negative = inhibition” value was -7.06%.

Regarding `CCCCn1c(SCC(=O)N2CCC(C)CC2)nc2cc(S(N)(=O)=O)ccc21`, the “activity change, negative = inhibition” value is -19.5%.

With `CCn1c(CN2CCOCC2)nnc1SCC(=O)Nc1ccc(C(C)=O)cc1`, the “activity change, negative = inhibition” value was -8.68%.

For `O=C1CS/C(=C/C(=O)c2ccccc2)N1`, the “activity change, negative = inhibition” value was -10.4%.

Take `Cc1ccc(C)c(S(=O)(=O)c2c(N)n(/N=C/c3ccco3)c3nc4ccccc4nc23)c1`: the “activity change, negative = inhibition” value is -23.7%.

As to `COc1cccc(C(=O)NC(C)c2ccc(-c3ccccc3)cc2)c1OC` (stereo unspecified), the “activity change, negative = inhibition” value was -7.15%.

`CCCCNc1nc2ccccc2nc1NS(=O)(=O)c1cccs1`: the “activity change, negative = inhibition” value is -9%.

As to `Cc1ccc(C(=O)NCCCc2ccccc2)s1`, the “activity change, negative = inhibition” value is -21.5%.

As to `O=C(NCC(c1cccnc1)N1CCN(c2ccc(F)cc2)CC1)OCc1ccccc1` (stereo unspecified), the “activity change, negative = inhibition” value is -5.52%.

Consider `CCCOc1ccc(-c2nc(C#N)c(N3CCN(CC)CC3)o2)cc1`, for which the “activity change, negative = inhibition” value was -9.67%.
